Shown are actives, neighbours in structure and some others; about 7% of the full set was active somewhere.
HP1b binding inh: inhibitors of HP1-beta chromodomain binding to methylated histone tails; P83916; Potency, µM (series often up to 114 µM), for inactives: at the highest dose activity change, negative = inhibition, hits mostly inhibitors; hit rate 0.56% among 390,000; AlphaScreen HP1-beta / biotin-H3K9me3 peptide binding; further: potency means the concentration at half of the fitted maximal effect; nearly all actives have a fitted effect of over 70% in size
Target sequence (P83916 whole entry, looked up): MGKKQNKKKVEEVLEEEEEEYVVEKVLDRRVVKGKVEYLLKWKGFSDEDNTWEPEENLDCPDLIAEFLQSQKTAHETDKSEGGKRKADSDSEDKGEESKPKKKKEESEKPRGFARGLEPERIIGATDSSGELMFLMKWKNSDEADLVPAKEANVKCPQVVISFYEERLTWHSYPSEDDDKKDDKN
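HP1-beta protein (50 nM final) preincubated 30 min at room temperature with biotinylated H3(1-18)K9me3 peptide (50 nM) in PBS pH 7.4, 0.01% Tween-20, then compound added for 30 min. AlphaScreen streptavidin donor/nickel chelate acceptor beads (10 ug/mL final), 30 min dark, luminescence read.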
BAZ2B block: blocks human BAZ2B | AlphaScreen BAZ2B-H3K14Ac peptide displacement | Potency, µM (doses to about 114 µM), without a hit: at the top dose activity change, negative = inhibition, actives largely listed as inhibitors | hit rate 4.4% among 360,000; further: potency means the concentration at half of the fitted maximal effect; on the % scale 0 is the no-effect control and ±100 the full control effect; nearly all actives have a fitted effect of over 60% in size
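Complex of BAZ2B and biotin-H3K14Ac (50 nM apiece) forms over 30 min at RT, then faces library compounds up to 110 uM for another 30 min; AlphaScreen beads added, 20 min dark incubation, luminescence read.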
PI5P4Ka inh: blocks human PI5P4K alpha kinase activity | P48426 | PI5P4Kalpha enzyme, ADP-Glo luminescence, 60 min; active compounds read low | AID 652105 | hit rate 1.2% among 330,000 | max response, %; active means max response of -50% or lower; inconclusive means between -30% and -50%; inactive means -30% or higher; further: value at the top dose of about 77 µM; on the % scale 0 is the no-effect control and ±100 the full control effect
Target sequence (P48426 whole entry, looked up): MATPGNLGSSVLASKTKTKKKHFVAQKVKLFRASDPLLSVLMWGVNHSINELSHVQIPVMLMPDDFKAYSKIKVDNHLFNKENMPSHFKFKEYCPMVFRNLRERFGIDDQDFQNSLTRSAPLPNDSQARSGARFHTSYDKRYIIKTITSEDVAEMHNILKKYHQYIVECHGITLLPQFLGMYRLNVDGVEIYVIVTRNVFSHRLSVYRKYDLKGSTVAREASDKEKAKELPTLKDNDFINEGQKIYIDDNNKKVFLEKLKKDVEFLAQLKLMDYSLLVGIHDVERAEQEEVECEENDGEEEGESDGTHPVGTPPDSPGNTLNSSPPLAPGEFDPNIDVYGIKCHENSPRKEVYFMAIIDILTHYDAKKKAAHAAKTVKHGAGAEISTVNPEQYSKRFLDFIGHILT
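Enzyme plus substrate dispensed, test compounds pinned in, then ATP (5 microM final) added. After 60 min at RT, ADP-Glo reagent 1 for 45 min and reagent 2 for 30 min preceded luminescence imaging.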
JMJD2A Tudor: JMJD2A Tudor domain (human) inhibition | O75164 | AlphaScreen JMJD2A-Tudor / H3K4me3 peptide binding | Potency, µM (top dose mostly 114 µM), for inactives: at the highest dose activity change, negative = inhibition, usual class: inhibitors | hit rate 4.4% among 390,000 | AID 504339; further: potency means the concentration at half of the fitted maximal effect; on the % scale 0 is the no-effect control and ±100 the full control effect; nearly all actives have a fitted effect of over 50% in size
PLK1 PBD inh: blocks phosphopeptide binding to human PLK1 polo-box domain. Plk1 PBD binding of FITC phosphopeptide, fluorescence polarization. AID 720504. P53350. hit rate 2.8% among 360,000. Potency, µM, without a hit: max response, negative = inhibition, hits mostly inhibitors; further: potency means the concentration at half of the fitted maximal effect; series mostly up to about 57 µM; on the % scale 0 is the no-effect control and ±100 the full control effect; nearly all actives have a fitted effect of over 65% in size
GCN5L2 inh: blocks human GCN5L2 histone acetyltransferase; Q92830; GCN5L2 HAT assay, ThioGlo1 CoA-SH fluorescence; Potency, µM (top dose mostly 58.9 µM), inactives show at the top dose activity change, negative = inhibition, usual class: inhibitors; hit rate 0.21% among 390,000; AID 504327; further: potency means the concentration at half of the fitted maximal effect; on the % scale 0 is the no-effect control and ±100 the full control effect
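GCN5L2 (20 nM) in 50mM HEPES pH 7.5, 0.1mM EDTA, 0.01% Tween-20 preincubated 15 min with compounds at room temperature. Reaction started with H3(1-25) 75uM, acetyl-CoA 70uM, ThioGlo1 50uM; CoA-thiol fluorescence (Ex340/Em540) read at 0 and 20 min.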
An asterisk follows results filed as active; ? = inconclusive; . = no result shown; [ ] = another dose, or the depositor's remark. Unless noted, the call rests on the fitted dose curve; in most records, active means well fitted curve in the direction sought with a large enough effect; inconclusive means small, poorly fitted or top-dose-only effect, or another doubt; inactive means no such curve, though single readings can be large; an effect the other way counts as inactive or inconclusive.

SMILES	HP1b binding inh	BAZ2B block	PI5P4Ka inh	JMJD2A Tudor	PLK1 PBD inh	GCN5L2 inh
C/C(=N\N=C1\NC(=O)C(CC(=O)O)S1)c1ccccn1 (stereo not drawn)	50.7%	50.1µM*	-0.7	?	-2.7%	1.9%
Nc1nonc1-c1nc2ccccc2n1CC(=O)N/N=C/c1ccc(-c2ccccc2C(=O)O)o1	7.7%	50.1µM*	-19.2	-7.5%[11.4 µM]	-20.4%	-16.1%
COC(=O)c1ccc(CNC(=O)c2ccc(OC)c(S(=O)(=O)NC3CC3)c2)cc1	.	.	-4.4	.	-4.7%	.
O=c1[nH]c2c(s1)C(c1ccco1)C1C3CCC(C3)C1S2 (stereo not drawn)	-13.4%	50.1µM*	?	?	?	-5.8%
O=C(c1cnsn1)N1CCCC(Nc2ccc(F)c(F)c2)C1 (stereo not drawn)	52.5%	-3.6%	0.2	-14.4%	-16.9%	0.9%
Cc1ccc(NC(=O)COC(=O)c2ccc(S(=O)(=O)NCc3ccco3)cc2)cc1	17.1%	1.7%	-3.2	-15.8%	-6.4%	-4.9%
CC(C)CCOc1ccc(Cl)cc1CN1CCOCC1	56.0%	4.5%	6.7	16.4%[11.4 µM]	23.8µM*	-7.1%
CN(C)C(=O)COC(=O)c1ccc(S(=O)(=O)NCc2ccco2)cc1	?	?	-16.8	-5.9%[11.4 µM]	26.7µM*	0.3%
Cc1ccc(-n2c(-c3cccnc3)n[nH]c2=S)c(C)c1	10.0%	3.9%	-2.9	5.01µM*	-6.6%	-0.1%
Cc1oc2ncn(CC(C)C)c(=O)c2c1C(=O)NCCCN1CCCCC1C (stereo not drawn)	6.1%	4.3%[57.1 µM]	.	-8.7%	.	9.6%
O=C(O)Cn1c(SCCOc2ccccc2F)nc2ccccc21	7.9%	-32.3%	-29.3	-25.3%[11.4 µM]	18.9µM*	-3.0%
Cc1cc(C)c2nc(NNC(=O)c3ccc(S(=O)(=O)N4CC(C)CC(C)C4)cc3)sc2c1 (stereo not drawn)	-11.8%	10µM*	1.3	15.8µM*	-21.0%	-15.7%
CC(=O)c1cccc(Nc2ccc(-c3ccccc3F)nn2)c1	5.7%	-4.8%	-10.8	-3.1%	-10.3%	-1.2%
CC(NS(=O)(=O)c1ccc2ccccc2c1)c1ccccn1 (stereo not drawn)	28.2%	.	5.5	50.1µM*	4.9%	-2.3%
Cn1c(SCc2cccc(Br)c2)nnc1-c1ccccn1	30.7%	?	-2.8	-2.4%	6.0%	-5.5%
CCOc1c(Br)cc(C(N)=O)cc1OC	-17.6%	-11.4%	-4.3	56.2µM*	?	-3.4%
O=C(O)c1ccccc1-c1nc2cc(Cl)ccc2c(=O)n1O	4.4%	79.4µM*	3.8	-9.7%	-12.3%	-5.2%
CCOC(=O)c1sc2cc([N+](=O)[O-])cc(SCCO)c2c1N	4.0%	-9.5%	1.1	-5.9%	-8.8%	-0.8%
Clc1cccc(N2CCN(c3ncnc4c3nc3n4CCCCC3)CC2)c1	-0.8%	-30.1%	.	?	.	-12.0%
CCCN(C(=O)COC(=O)c1nc2nccc(C)n2n1)C1CCS(=O)(=O)C1 (stereo not drawn)	-6.7%[57 µM]	.	0.3	-9.6%	23.8µM*	.
COc1ccc(Nc2cc(C(=O)NCCCN(C)C3CCCCC3)c3ccccc3n2)cc1	?	.	.	?	.	-0.8%
CC(C)c1ccccc1NC(=S)NCC1(N(C)C)CCCCC1	27.4%	-20.4%	0.1	-21.8%	2.8%	4.2%
Oc1ccc(Cl)cc1CNc1ccccn1	30.4%	6.4%	4.9	-15.1%	-4.6%	-5.9%
O=c1c(-c2ccccc2)nc2cnc(N3CCNCC3)nc2n1Cc1ccc(F)cc1	.	.	.	.	.	17.8µM*
C/C(N)=C(/C#N)C(=O)CSc1nc2ccccc2c(=O)n1Cc1ccc(F)cc1	5.3%	?	-57.7*	-21.1%	-11.4%	-17.3%
SMILES	HP1b binding inh	BAZ2B block	PI5P4Ka inh	JMJD2A Tudor	PLK1 PBD inh	GCN5L2 inh
CC[C@]12c3[nH]c4cc(-c5ccco5)ccc4c3CCN1C(=O)[C@@H](CC(=O)NCCc1ccccn1)C[C@@H]2C(=O)N1CCN(C(=O)c2ccco2)CC1	-5.6%	.	-10.5	?	?	-0.5%
CCOc1cc(C(=O)Nc2ncn[nH]2)cc(OCC)c1OCC	10.4%	56.2µM*	-5.1	-32.6%	-9.3%	-1.8%
CCc1cccc(C)c1Nc1c(-c2ccc(SC)cc2)nc2sccn12	?	22.4µM*	.	?	.	-13.9%
CC(C)C(=O)Nc1cccc(NC(=S)NC(=O)c2ccc3c(c2)OCO3)c1	10.8%	-14.6%	-5.5	22.4µM*	-3.1%	-23.4%
O=C1C=C(c2ccccc2)OC2(CCCC2)O1	42.0%	2.1%	0.2	33.7%	-11.6%	-7.6%
CCC(CC)c1nnc(NC(=O)c2ccc3c(c2)OCO3)s1	?	-10.9%	-3.3	-18.2%	26.7µM*	-14.0%
COc1cccc(Cn2c(=O)c(C)nc3cnc(N4CCNCC4)nc32)c1	.	.	.	.	.	-9.0%
Cc1ccc(CN2CCN(CC3CC4C=CC3C4)CC2)cc1 (stereo not drawn)	?	28.2µM*	0.2	5.62µM*	-2.8%	?
O=C(CN1CCN(c2ccccn2)CC1)Nc1cccc(Br)c1	53.5%	-19.2%	6.3	-22.0%	-6.6%	?
Cc1ccc(S(=O)(=O)c2nc(-c3ccco3)oc2SC(C)c2ccccc2)cc1 (stereo not drawn)	19.8%	-19.9%	.	-19.1%	.	-18.9%
CC(=O)/C(=N/Nc1ccccc1[N+](=O)[O-])N1CCCc2ccccc21	7.94µM*	5.62µM*	25.3	11.2µM*	-1.0%	-5.3%
Nc1nonc1-c1nc2ccccc2n1CC(=O)Nc1ccccc1	13.5%	-2.1%	-15.1	-2.1%	-16.0%	0.4%
Cc1c(OCC(=O)NC(Cc2ccc(Cl)cc2)C(=O)O)ccc2c(-c3ccccc3)cc(=O)oc12 (stereo not drawn)	14.7%	-1.7%	0.5	-19.7%	67µM*	?
CCn1c(O)c(N=NC(=O)CNc2ccc(C)cc2)c2ccccc21	?	31.6µM*	1.0	56.2µM*	-4.9%	-5.8%
O=[N+]([O-])c1ccc(/C=N/Nc2nc(NCc3ccccc3)nc(N3CCOCC3)n2)cc1	57.2%	-6.2%	-2.2	-24.5%	-11.5%	-12.0%
COc1ccc(CCNc2ccc(C)cc2)cc1	?	?	.	39.8µM*	0.5%	3.2%
Cc1ccc(NS(=O)(=O)c2ccc3c(c2)CCCC(=O)N3)cc1C	.	.	.	-27.2%	.	.
COc1cccc(NC(=O)C2CCN(S(=O)(=O)c3ccc4c(c3)NC(=O)CO4)CC2)c1	-1.2%	-8.2%	-18.3	?	21.2µM*	?
